Sampled rows, rich in hits. Any-hit rate of the full collection: about 4%.
Mtb UGM inh – inhibitors of M. tuberculosis UDP-galactopyranose mutase. hit rate 0.06% among 320,000. P9WIQ1. inhibition, % at 10 µM. purified UGM, fluorescence polarization probe displacement; in the data active = inhibition above about 10%, passing the limit was not always enough; inconclusive = no clear call, values can overlap the other calls
GDH-TPI counter – GDH-TPI coupled enzyme inhibition counter-screen; GDH-TPI coupled enzyme counterscreen, NADH absorbance; inhibition, % at 4.8 µM; hit rate 1.2% among 360,000; in the data active = inhibition above about 30%;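 note: 0% = DMSO wells and 100% = wells lacking the enzyme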
Mtb FBA inh – Mtb fructose-bisphosphate aldolase inhibition | P9WQA3 | purified M. tuberculosis FBA, fluorescence read-out | inhibition, % at 1 µM | hit rate 2.3% among 360,000 | AID 588726; in the data active = inhibition above about 27%;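 note: 0% = vehicle and 100% = reference inhibitor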
Mtb betalactam – beta-lactam sensitization of Mtb H37Rv | inhibition, % at 25 µM | hit rate 0.27% among 330,000 | M. tuberculosis H37Rv growth with meropenem, percent inhibition; call rule not given here;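 note: growth measured after seven days incubation then overnight dye step; 0% = bacteria only wells and 100% = bacteria with antibiotic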
Rv3671c protease – inhibits the M. tuberculosis serine protease Rv3671c; inhibition, % at 5.96 µM; hit rate 0.048% among 320,000; AID 2606; in the data active = inhibition above about 38%;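 note: extracellular domain of Rv3671c used as enzyme; 0% = enzyme with DMSO and 100% = no enzyme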
Target sequence (P9WHR9 whole entry, looked up, the tested form may be a part): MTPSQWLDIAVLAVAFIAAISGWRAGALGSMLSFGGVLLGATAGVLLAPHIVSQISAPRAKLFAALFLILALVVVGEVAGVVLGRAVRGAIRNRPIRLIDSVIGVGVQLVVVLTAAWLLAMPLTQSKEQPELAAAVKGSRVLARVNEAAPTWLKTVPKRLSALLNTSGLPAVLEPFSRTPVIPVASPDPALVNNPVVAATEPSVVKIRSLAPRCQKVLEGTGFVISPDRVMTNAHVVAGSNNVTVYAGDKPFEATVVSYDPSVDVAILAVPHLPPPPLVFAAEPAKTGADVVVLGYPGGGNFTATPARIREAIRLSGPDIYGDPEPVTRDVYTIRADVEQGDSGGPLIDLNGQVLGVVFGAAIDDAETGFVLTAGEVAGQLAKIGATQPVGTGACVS
RecA splice inh – Mtb RecA intein splicing inhibition | P9WHJ3 | cell-free RecA intein splicing, fluorescence | inhibition, % (no concentration beside the values) | hit rate 0.75% among 290,000; in the data active = inhibition above about 30%; inconclusive = no clear call, values can overlap the other calls;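 note: 0% = vehicle wells and 100% = reference inhibitor control wells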
An asterisk follows results filed as active; ? = inconclusive; nt = not tested or not shown; + = active, no number.

SMILES | Mtb UGM inh | GDH-TPI counter | Mtb FBA inh | Mtb betalactam | Rv3671c protease | RecA splice inh
O=[N+]([O-])c1c(NCCO)cc(N2CCCCC2)c2nonc12 | 3 | 13 | -23 | 4 | -5 | nt
COc1ccc(-c2c(-c3ccc(OC)c(F)c3)c3ccccc3n2C)cc1 | 6 | 16 | 37* | -2 | -4 | nt
CCCSc1nnc(Sc2nnnn2-c2ccccc2)s1 | 3 | 13 | 0 | 98 | -5 | 47*
COc1ccc(/C=C/C(=O)O/N=C(\N)c2ccccn2)cc1OC | 0 | 45* | 4 | 69 | -5 | nt
NC(=O)C1CC(=O)N(c2ccc(OCc3c(F)cccc3Cl)cc2)C1 (centres undefined) | 0 | -13 | 1 | -1 | -8 | -1
CCC(Oc1ccccc1)C(=O)Nc1ccccc1C(=O)N1CCN(C)CC1 (centres undefined) | -1 | -11 | 2 | -1 | -4 | 0
CS(=O)(=O)c1sc2nc(-c3cccs3)cc(-c3ccccc3)c2c1N | 1 | 31* | 15 | -2 | -5 | -11
O=C(Cn1c(=O)oc2ccccc21)Nc1nc(-c2ccc(Br)cc2)cs1 | -2 | 7 | -3 | 6 | 5 | -2
COc1ccc2nc(-c3ccccc3)[nH]c2c1 | -2 | 6 | 150* | -5 | -2 | -2
O=[N+]([O-])c1cccc2c([As](=O)(O)O)cccc12 | 2 | 20 | 2 | -2 | -6 | 35*
CCn1c(SCC(=O)Nc2ccc(C(C)=O)cc2)nc2c([nH]c3ccccc32)c1=O | -2 | 11 | 0 | -21 | -5 | 0
CC(Oc1ccc2c(c1)oc(=O)c1ccccc12)C(=O)NCCN1CCOCC1 (centres undefined) | 1 | 5 | 60* | 4 | -12 | -2
COc1ccc2c(C)c(C(=O)NCC(C)O)oc2c1OC (centres undefined) | -1 | 3 | 138* | -2 | -3 | -5
Cc1ccc(C(=O)N/C(=C\C=C\c2ccccc2)C(=O)NCc2ccco2)cc1 | 1 | 36* | 4 | 12 | -10 | 6
COc1ccc(NC(=O)[C@H](C)NS(=O)(=O)c2ccc(NC(C)=O)cc2)cc1Cl | nt | -12 | 0 | nt | nt | nt
CC(C)(O)[C@H]1Cc2cc3ccc(=O)oc3cc2O1 | 4 | 24 | + | -4 | -14 | 1
O=C(NCC1CCCO1)c1coc2nc3ccccc3nc12 (centres undefined) | 2 | 9 | 126* | -5 | -9 | -9
COC(=O)CCCCCN1C(=O)/C(=C\c2ccncc2)SC1=S | -5 | 15 | 8 | 99 | 2 | 34*
CCOc1ccc(-n2c(N)c(C(=O)NCc3ccco3)c3nc4ccccc4nc32)cc1 | 4 | 18 | 52* | 17 | -8 | -26
Cc1nc2ccccc2c(=O)n1/N=C/c1ccc(N(C)C)cc1 | -2 | 41* | 0 | 2 | 0 | 4
CCN(CC)CC(=O)Nc1sc(C)cc1C(=O)c1ccccc1 | 1 | 6 | -1 | 11 | -15 | -1
Cc1cc(C)nc(NN2C(=O)/C(=C/c3ccccc3)SC2=S)n1 | -1 | 34* | 1 | 44 | -8 | nt
CCOc1ccc(N2C(=O)S/C(=C\c3cc(OC)c(OC)c(OC)c3)C2=O)cc1 | -1 | 8 | 0 | 1 | 6 | 0
COc1ccccc1CCNC(=O)C(=O)NCC1CCCN1S(=O)(=O)c1ccccc1 (centres undefined) | 2 | 5 | 1 | 1 | 0 | 1
CCNC(=O)N1CCCC(C(=O)c2ccc3cc(OC)ccc3c2)C1 (centres undefined) | 1 | 3 | 16 | 0 | -2 | 2
SMILES | Mtb UGM inh | GDH-TPI counter | Mtb FBA inh | Mtb betalactam | Rv3671c protease | RecA splice inh
O=c1ccc2ccc(O)cc2o1 | nt | 15 | + | nt | nt | nt
CCOC(=O)C1=C(C)OC(N)=C(C#N)C1c1ccc(OC)c(CSc2ccccn2)c1 (centres undefined) | 2 | 17 | 5 | 7 | 5 | 5
CCc1ccc[n+](-c2[nH]c(=O)sc2/C=N/N=C(\[O-])c2cccnc2)c1 | -2 | 39* | -5 | -8 | -2 | 1
COc1ccc(C(=O)n2c(C)c(CCO)c(=O)n2C)cc1 | 0 | -4 | -1 | -3 | 5 | 9
CCCCN(C)Cc1c(O)ccc2c(-c3ccccc3)cc(=O)oc12 | -3 | 2 | 6 | 8 | -1 | -36
Cc1cccc(-n2[nH]c3c4c(ccc3c2=O)C(=O)c2ccccc2C4=O)c1 | 2 | 6 | -1 | 11 | 1 | -12
COc1cc(/C=N/NC(=O)/C(=C/c2ccccc2)CCO)ccc1O | 2 | 39* | -1 | -6 | -7 | -3

Source: PubChem (several laboratories)
